Screening data: PubChem BioAssay, several laboratories
ADAM10 inh – human ADAM10 inhibitors, primary screen, biochemical, QFRET, HTS. Disintegrin and metalloproteinase domain-containing protein 10 (Homo sapiens), O14672. recombinant ADAM10, EDANS/DABCYL FRET peptide cleavage, 3 h. inhibition, % at 7 µM. 370,000 compounds, 0.62% hits. AID 720582, 2013;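 active means inhibition above a per-campaign cutoff equal to the mean of compounds falling between control-based bounds plus 3 SD, cut at about 20% in these data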
FAS-TE inh – FAS thioesterase domain inhibitors, primary screen, biochemical, fluorescence intensity, uHTS. Fatty acid synthase (Homo sapiens), P49327. AID 602261, 2012. 360,000 compounds, 0.67% hits. inhibition, % at 15 µM. recombinant FAS-TE, OMFH fluorogenic substrate, fluorescence endpoint;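 active means compounds whose normalised, plate-corrected inhibition of enzyme fluorescence in the single-dose primary screen is 50% or more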
GRIN3A LBD mod – binders of NR3A ligand-binding domain, primary screen, biophysical, differential scanning fluorimetry, uHTS; AID 1259313, 2017; NR3A LBD differential scanning fluorimetry, Tm shift; 0% = protein alone, 100% = glycine-bound protein; 340,000 compounds, 2.5% hits; Glutamate receptor ionotropic, NMDA 3A (GRIN3A) ligand-binding domain; Tm shift relative to glycine control, % at 25 µM;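 active means melting temperature shift of at least 10% of the positive control shift, at one fixed dose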
aDG glyco up – activators of alpha-DG glycosylation, primary screen, uHTS, Pro5-aDG cells, AlphaScreen. alpha-DG glycosylation AlphaScreen (IIH6); 0% Pro5, 100% B10-LARGE cell signal. activation, % at 10 µM. 360,000 compounds, 0.22% hits;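 active means activation of at least 8% versus controls, or a plate z-score of at least 8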;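 further: Pro5 are CHO cells carrying HIG-tagged alpha-DG that lacks glycosylation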
ADAM17 inh – ADAM17 inhibitors, primary screen, biochemical, QFRET. inhibition, % at 6.95 µM. recombinant ADAM17, EDANS/DABCYL FRET peptide cleavage. 370,000 compounds, 0.83% hits. Disintegrin and metalloproteinase domain-containing protein 17 (Homo sapiens), P78536;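 active means inhibition above the mean of compounds lying between control limits plus 3 SD, set per campaign, cut at about 8.5% in these data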
Target sequence (P78536 215-824 limits assumed): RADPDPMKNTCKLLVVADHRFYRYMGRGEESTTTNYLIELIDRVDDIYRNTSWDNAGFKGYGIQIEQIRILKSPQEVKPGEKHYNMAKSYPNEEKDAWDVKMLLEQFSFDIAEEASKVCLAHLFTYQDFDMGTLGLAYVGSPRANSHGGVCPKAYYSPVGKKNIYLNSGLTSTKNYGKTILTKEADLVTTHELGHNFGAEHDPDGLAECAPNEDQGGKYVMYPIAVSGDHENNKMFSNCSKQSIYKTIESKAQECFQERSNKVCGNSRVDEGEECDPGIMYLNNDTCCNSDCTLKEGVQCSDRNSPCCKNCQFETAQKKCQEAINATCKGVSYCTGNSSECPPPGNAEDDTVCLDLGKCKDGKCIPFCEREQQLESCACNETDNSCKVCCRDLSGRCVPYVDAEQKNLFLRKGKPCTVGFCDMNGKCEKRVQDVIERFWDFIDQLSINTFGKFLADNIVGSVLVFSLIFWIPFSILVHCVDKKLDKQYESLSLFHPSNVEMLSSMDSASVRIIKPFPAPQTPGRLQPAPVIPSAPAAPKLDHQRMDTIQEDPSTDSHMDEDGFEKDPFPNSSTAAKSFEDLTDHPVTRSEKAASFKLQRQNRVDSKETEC
ADAM10 ctr – ADAM10 inhibitors, counter-screen for ADAM17 exosite inhibitor project, biochemical, FRET, human ADAM10; shares compounds with ADAM17 inh; recombinant ADAM10, EDANS/DABCYL FRET peptide cleavage, 3 h; inhibition, % at 6.95 µM; 2,900 compounds, 47% hits;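 active means mean inhibition over the triplicate runs exceeds the activity threshold set in the earlier primary screen, cut at about 20% in these data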
ADAM17 confirm – ADAM17 inhibitors, hit retest, confirmation, biochemical, QFRET peptide cleavage; shares compounds with ADAM17 inh; recombinant ADAM17, EDANS/DABCYL QFRET peptide cleavage; inhibition, % at 6.95 µM; 2,900 compounds, 65% hits;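 active means mean inhibition across replicates above the hit cutoff set in the primary screen, cut at about 8.5% in these data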
Hits are given with their value. A selection: hits, their analogues and other compounds. The true share with any hit is near 4%.

Results for C=CC[C@H]1c2ccccc2[C@H]2N3N=Cc4ccccc4[C@H]3[C@H](CCc3ccccc3)C(=O)N2N1C(=O)c1ccccc1 ?
ADAM10 inh: inactive; ADAM17 inh: 11.4; ADAM10 ctr: inactive; ADAM17 confirm: inactive

What do the screens show for `CCOC(=O)c1c(-c2ccccc2)csc1NC(=O)CSc1nncs1`?
ADAM10 inh: inactive; FAS-TE inh: inactive; GRIN3A LBD mod: inactive; aDG glyco up: inactive; ADAM17 inh: 9.0; ADAM10 ctr: inactive; ADAM17 confirm: 12.7

How did C=CCOc1ccc(CNc2nn[nH]n2)cc1 do in these assays?
ADAM10 inh: inactive; FAS-TE inh: inactive; GRIN3A LBD mod: inactive; aDG glyco up: inactive; ADAM17 inh: 9.1; ADAM10 ctr: inactive; ADAM17 confirm: inactive

How did COc1cc(NC(=S)NCCC(c2ccccc2)c2ccccc2)c(OC)cc1Cl do in these assays?
ADAM10 inh: inactive; FAS-TE inh: inactive; GRIN3A LBD mod: 24; aDG glyco up: inactive; ADAM17 inh: 9.7; ADAM10 ctr: 25; ADAM17 confirm: 14

Results for CC(=O)/C(=N\Nc1ccccc1)Sc1nnc(-c2ccccc2)n1-c1ccccc1 ?
ADAM10 inh: inactive; FAS-TE inh: inactive; GRIN3A LBD mod: inactive; aDG glyco up: inactive; ADAM17 inh: inactive

How did CN(CCC1CCCCO1)C(=O)c1cc(COc2ccc(F)cc2F)on1 (stereo not given) do in these assays?
ADAM10 inh: inactive; FAS-TE inh: inactive; GRIN3A LBD mod: inactive; aDG glyco up: inactive; ADAM17 inh: inactive

Results for C=CC[C@@H]1NN2C(=O)[C@@H](CCc3ccccc3)[C@@H]3c4ccccc4C=NN3[C@@H]2c2ccccc21 ?
ADAM10 inh: inactive; ADAM17 inh: inactive

Results for Cc1ccc(C(=O)c2ccccc2C(=O)OCC(=O)Nc2ccc(SC(F)F)cc2)cc1 ?
ADAM10 inh: inactive; FAS-TE inh: inactive; GRIN3A LBD mod: inactive; aDG glyco up: inactive; ADAM17 inh: 13; ADAM10 ctr: 35; ADAM17 confirm: 18

Results for NS(=O)(=O)c1ccc(Nc2nc(-c3ccc(O)cc3)cs2)cc1 ?
ADAM10 inh: inactive; FAS-TE inh: inactive; GRIN3A LBD mod: inactive; aDG glyco up: inactive; ADAM17 inh: inactive

What do the screens show for `CC(=O)Nc1ccc(-c2ccnc3c2CC(C(=O)Nc2ccccc2)O3)cc1` (stereo not given)?
ADAM10 inh: inactive; FAS-TE inh: inactive; aDG glyco up: inactive; ADAM17 inh: inactive

What do the screens show for `COc1ccc(NC(=O)COc2ccccc2Cc2ccccc2)cc1S(N)(=O)=O`?
ADAM10 inh: inactive; FAS-TE inh: inactive; GRIN3A LBD mod: inactive; aDG glyco up: inactive; ADAM17 inh: 11; ADAM10 ctr: inactive; ADAM17 confirm: inactive

Results for COc1ccc([C@@H]2[C@@H]3C(=O)N(C(C)(C)C)C(=O)[C@@H]3[C@]3(Cc4ccccc4)C(=O)N(c4ccc(C(F)(F)F)cc4)C(=O)N23)cc1 ?
ADAM10 inh: inactive; FAS-TE inh: inactive; GRIN3A LBD mod: inactive; aDG glyco up: inactive; ADAM17 inh: inactive

How did O=C(O)CCC(=O)NNC(=O)c1cccs1 do in these assays?
ADAM10 inh: inactive; FAS-TE inh: inactive; GRIN3A LBD mod: inactive; aDG glyco up: inactive; ADAM17 inh: inactive

What do the screens show for `Cc1noc(C)c1NC(=O)Nc1cccc2c1O[C@H](CN(C)S(=O)(=O)c1ccc(F)cc1)[C@@H](C)CN([C@H](C)CO)C2=O`?
ADAM10 inh: inactive; FAS-TE inh: inactive; GRIN3A LBD mod: inactive; aDG glyco up: inactive; ADAM17 inh: 11.1; ADAM10 ctr: inactive; ADAM17 confirm: inactive

What do the screens show for `Cc1ccccc1NC(=O)C(C)N1C(=O)c2ccccc2C1=O` (stereo not given)?
ADAM10 inh: inactive; FAS-TE inh: inactive; GRIN3A LBD mod: inactive; aDG glyco up: inactive; ADAM17 inh: inactive

Results for O=C(O)c1cccc(S(=O)(=O)Nc2ccccc2-c2ccccc2)c1 ?
ADAM10 inh: inactive; FAS-TE inh: inactive; GRIN3A LBD mod: inactive; aDG glyco up: inactive; ADAM17 inh: inactive

How did CN(C)c1nc(N/N=C/c2c[nH]c3ccccc23)nc(N2CCOCC2)n1 do in these assays?
ADAM10 inh: inactive; FAS-TE inh: inactive; GRIN3A LBD mod: inactive; aDG glyco up: inactive; ADAM17 inh: inactive

How did COc1cc(C=C2CN(C)C(=O)C2=O)ccc1O do in these assays?
ADAM10 inh: inactive; FAS-TE inh: inactive; aDG glyco up: inactive; ADAM17 inh: inactive

Results for CN(C)S(=O)(=O)c1ccc(Cl)c(NC(=O)COC(=O)CCC2CCCCC2)c1 ?
ADAM10 inh: inactive; FAS-TE inh: inactive; GRIN3A LBD mod: inactive; aDG glyco up: inactive; ADAM17 inh: 12; ADAM10 ctr: 32; ADAM17 confirm: 17

How did COc1cccc(C(Nc2ccccc2)c2ccc3ccc(C)nc3c2O)c1 (stereo not given) do in these assays?
ADAM10 inh: inactive; aDG glyco up: inactive; ADAM17 inh: 17; ADAM10 ctr: inactive; ADAM17 confirm: 15

What do the screens show for `Cc1ccc(/C=N/NC(=O)C2CC(=O)N(c3ccccc3)C2)s1` (stereo not given)?
ADAM10 inh: inactive; FAS-TE inh: inactive; GRIN3A LBD mod: inactive; aDG glyco up: inactive; ADAM17 inh: 10; ADAM10 ctr: inactive; ADAM17 confirm: inactive

How did Cc1ccc(S(=O)(=O)N2CC=C(c3c(C)n(C)c4ccccc34)CC2)cc1 do in these assays?
ADAM10 inh: inactive; FAS-TE inh: inactive; GRIN3A LBD mod: inactive; aDG glyco up: inactive; ADAM17 inh: inactive

Results for CCOC(=O)Cc1csc(NC(=O)COc2ccccc2)n1 ?
ADAM10 inh: inactive; FAS-TE inh: inactive; GRIN3A LBD mod: inactive; aDG glyco up: inactive; ADAM17 inh: 10.0; ADAM10 ctr: inactive; ADAM17 confirm: inactive

Results for O=C(N/N=C/c1c[nH]c2ccccc12)c1ccncc1 ?
ADAM10 inh: inactive; FAS-TE inh: inactive; GRIN3A LBD mod: inactive; aDG glyco up: inactive; ADAM17 inh: inactive

What do the screens show for `CCCOC(=O)c1ccc(Oc2cn[nH]c2-c2ccc(OCC)cc2O)cc1`?
ADAM10 inh: inactive; FAS-TE inh: inactive; GRIN3A LBD mod: 16; aDG glyco up: inactive; ADAM17 inh: 9.8; ADAM10 ctr: inactive; ADAM17 confirm: 12
